Most compounds without a hit are left out; they make up all but 18% or so of the library.
RORgamma inh: qHTS for inhibitors of ROR gamma transcriptional activity; Potency, µM (doses to about 53.6 µM), hits mostly inhibitors; hit rate 5.4% among 310,000; Drosophila S2 Gal4-RORgamma UAS-luciferase reporter, 20 h; AID 2551, 2010; Nuclear receptor ROR-gamma (Mus musculus), P51450; also: nearly all actives have a fitted effect of over 60% in size
Target sequence (P51450 whole entry, looked up, the tested form may be a part): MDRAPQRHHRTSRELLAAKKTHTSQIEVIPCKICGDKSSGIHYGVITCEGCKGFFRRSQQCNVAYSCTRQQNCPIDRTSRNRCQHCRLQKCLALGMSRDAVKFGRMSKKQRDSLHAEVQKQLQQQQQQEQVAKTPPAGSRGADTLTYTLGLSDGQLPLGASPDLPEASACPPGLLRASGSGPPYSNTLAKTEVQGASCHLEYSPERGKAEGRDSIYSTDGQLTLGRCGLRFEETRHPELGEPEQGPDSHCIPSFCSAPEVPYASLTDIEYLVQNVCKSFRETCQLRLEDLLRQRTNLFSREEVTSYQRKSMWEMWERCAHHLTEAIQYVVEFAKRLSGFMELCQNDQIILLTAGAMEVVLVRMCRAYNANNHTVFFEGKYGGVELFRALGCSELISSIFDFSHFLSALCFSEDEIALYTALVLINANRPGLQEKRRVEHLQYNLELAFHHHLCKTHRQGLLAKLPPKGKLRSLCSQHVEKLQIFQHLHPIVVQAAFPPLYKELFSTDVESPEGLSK
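Stably transfected Drosophila Schneider cells are the test system, with ROR gamma fused to Gal4 and luciferase under UAS control; luminescence is read after 20 hr of 700 uM copper sulfate induction at ambient temperature.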
LDHA block: qHTS assay for inhibitors of human lactate dehydrogenase; activity change, % (values are at about 110 or 230 µM); purified LDHA, NADH/diaphorase-resazurin fluorescence; hits give low values; L-lactate dehydrogenase A chain (Homo sapiens), P00338; hit rate 0.15% among 480,000; in the data active = activity change below about -30%; inconclusive = mostly about -25% to -30%
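Resorufin fluorescence (ex540/em590), read at 0 and 20 min after diaphorase/resazurin addition, reports the NADH left after a 5 min room-temperature reaction of 2 nM human LDH5 with 0.06 mM NADH and 0.2 mM pyruvate.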
TDP1 cell CPT: qHTS for Inhibitors of human tyrosyl-DNA phosphodiesterase 1 (TDP1): qHTS in cells in presence of CPT; chicken DT40 Tdp1-/-;hTDP1 cells + 20 nM CPT, ATP luminescence, 48 h; Potency, µM (titrated, usually from 46.2 µM), most hits filed as inhibitors; hit rate 12% among 420,000; also: nearly all actives have a fitted effect of over 55% in size
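Cell growth measured by CellTiter-Glo luminescence after a minimum 48 h, 37 C compound exposure with 20 nM CPT in Tdp1-knockout DT40 cells stably expressing hTDP1, seeded 400/well; qHTS titration format.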
IL-1B inflam inh: qHTS for Inhibitors of Inflammasome Signaling: IL-1-beta AlphaLISA Primary Screen. THP-1 LPS/ATP IL-1B secretion, AlphaLISA, 16 h; hits give low values. activity change, % at 57.5 µM. hit rate 4.7% among 360,000. AID 743279, 2014; in the data active = activity change below about -50%; inconclusive = mostly about -30% to -49%
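THP-1 cells pretreated 1 hr with compounds (up to 57.5 uM final), then stimulated with LPS (250 ng/mL final) plus ATP (1.25 mM final); secreted IL-1B measured by AlphaLISA after 16 hr, decreased signal indicating inhibition.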
TDP1 cell noCPT: qHTS for Inhibitors of human tyrosyl-DNA phosphodiesterase 1 (TDP1): qHTS in cells in absence of CPT; hit rate 15% among 420,000; DT40 Tdp1-/- hTDP1 cells, no CPT, ATP luminescence, 48 h; Potency, µM (doses to about 46.2 µM), most hits filed as inhibitors; AID 686978, 2013; also: nearly all actives have a fitted effect of over 55% in size
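Growth of hTDP1-complemented DT40 Tdp1-knockout cells is measured by ATP luminescence after at least 48 hr compound exposure at 37 °C, with DMSO substituting for the 20 nM CPT used in the parallel screen.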
VP16 counter: VP16 counterscreen qHTS for inhibitors of ROR gamma transcriptional activity | Drosophila S2 Gal4-VP16 UAS-luciferase, luminescence, 20 h | Potency, µM (doses to about 53.6 µM), most hits filed as inhibitors | hit rate 3.5% among 310,000 | AID 2546, 2010;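 also: Gal4-VP16 expression switched on by copper sulfate through the metallothionein promoter; nearly all actives have a fitted effect of over 50% in size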
A number is an active result; n = inactive; u = inconclusive; x = not tested or not shown. Unless noted, calls follow the shape of the dose curve; as a rule, active = well fitted curve in the direction sought with a large enough effect; inconclusive = small, poorly fitted or top-dose-only effect, or another doubt; inactive = no such curve, though single readings can be large; an effect the other way counts as inactive or inconclusive.

SMILES	RORgamma inh	LDHA block	TDP1 cell CPT	IL-1B inflam inh	TDP1 cell noCPT	VP16 counter
COc1ccc(-n2c(=O)c3c4c(sc3n(CC(=O)C(C)(C)C)c2=O)CCCC4)c(OC)c1	x	n	15µM	x	u	x
CCOc1ccc(-c2n[nH]c(=S)n2Cc2ccccc2)cc1	6.3µM	n	u	n	21µM	5.6µM
O=C(/C=C/c1ccccc1)NC(=S)NNC(=O)c1ccccc1	x	n	x	x	x	x
Cc1nnc2sc(-c3csc4c3CCCC4)nn12	n	n	n	n	n	n
COc1ccc(/C(C)=N/NC(=S)NCc2ccco2)cc1	2.8µM	n	2.9µM	n	1.5µM	5.6µM
Cn1c(CC(=O)NNC(=O)c2ccc(F)cc2Cl)nc2ccccc21	x	n	16µM	n	u	x
O=C1CC(N(CCc2ccccc2)C(=S)Nc2ccccc2)C(=O)N1c1ccc(Br)cc1 (stereo not drawn)	n	n	16µM	n	18µM	u
COc1cccc(NC(=O)c2ccc3c(c2)CCCC3)c1	n	n	u	u	u	n
CC(=O)c1ccc(N2CCN(S(=O)(=O)c3ccc4c(c3)CC(C)N4C(=O)C3CC3)CC2)cc1 (stereo not drawn)	n	n	4.61µM	n	5.8µM	11.2µM
O=C(OC1CCCCC1=O)c1ncc(Cl)c(Cl)c1Cl (stereo not drawn)	x	n	x	x	x	x
COc1ccc(C(CNC(=O)c2cccc3c(=O)c(C)c(-c4ccccc4)oc23)N(C)C)cc1 (stereo not drawn)	x	n	x	x	x	x
CCN(c1nc(N)c(C(=O)N=C(N)N)nc1Cl)C(C)C	x	n	21µM	n	7.3µM	x
CCCn1c(-c2cccs2)nc2nc3ccccc3nc21	n	n	18µM	n	16µM	n
CN(Cc1ccc(C(N)=O)cc1)Cc1cccs1	x	n	x	x	x	x
CSc1nc(N)c2c(n1)NC1=C(C(=O)CC(C)(C)C1)C2c1cccnc1 (stereo not drawn)	x	n	x	x	x	x
COc1ccc(S(=O)(=O)Nc2cccc(-c3ccc(N4CCCCC4)nn3)c2)c(OC)c1	x	n	x	x	x	x
COc1ccccc1-c1ncn(Cc2cccc(-c3ccccc3)c2)c1CC(C)C	x	n	21µM	-91	18µM	x
COc1cc(C(=S)N2CCOCC2)ccc1OC(=O)c1ccccc1	x	n	n	n	n	x
COc1ccc(NC(=O)N2CCN(c3ccc(Cl)cc3)CC2)cc1OC	x	n	x	x	x	x
CC(=O)c1c2ccccc2cc2ccccc12	x	n	x	x	x	x
O=S1(=O)CCOC[C@H](Cc2ccccc2)N1Cc1cccc(C(F)(F)F)c1	x	n	18.4µM	n	u	x
CNC(NC(=O)c1ccc(F)cc1)C(Cl)(Cl)Cl (stereo not drawn)	x	n	x	x	x	x
O=C(COC(=O)c1cc(NS(=O)(=O)c2cccs2)ccc1O)Nc1ccc(F)c(F)c1F	n	n	n	n	n	n
COc1ccc(CNc2ncc(-c3ccccc3)n2C)cc1	n	n	n	n	u	n
CC(=O)c1ccc(N2CCN(C(=O)c3ccc4[nH]c(C)c(C)c4c3)CC2)cc1	x	n	21µM	n	16µM	x
COc1ccc2c(c1)c1ncn(Cc3ccco3)c(=O)c1n2C	n	n	n	n	13µM	u
COc1ccc(S(=O)(=O)N2CCN(C(=O)NC3CCCC3)CC2)cc1OC	x	n	x	x	x	x
CCOC(=O)c1ccccc1N/C=C/C(=O)c1cccs1	u	n	u	n	21µM	n
CCc1ncn(CCc2ccccc2OC)c1C(C)C	x	n	3.7µM	n	4.6µM	x
CC(C)=CCn1c2ccc(NC(=O)Nc3ccc(N(C)C)cc3)cc2c(=O)n1C	x	n	u	n	18.4µM	x

Screens deposited in PubChem BioAssay by National Center for Advancing Translational Sciences (NCATS).
